Measurements published in PubChem BioAssay AID588855 (National Center for Advancing Translational Sciences (NCATS), 2011).
Screen size: about 410,000 compounds; about 5,000 (1.2%) were called active. Entries that show only a call come without a potency. Roughly 13% stayed inconclusive and do not appear here. This is one part of a sample in which actives are shown more often than they occur. Calls follow the shape of the dose curve; as a rule, active = well fitted inhibition curve with a large enough effect; inconclusive = small, poorly fitted or top-dose-only effect; inactive = no such curve, though single readings can be large or run the other way.

experiment: qHTS for Inhibitors of TGF-b; details: HepG2 CAGA-GFP TGF-b/SMAD3 reporter, GFP fluorescence, 18 h, TGF-beta stimulated, 500 pg/mL final; series mostly up to 46.1 µM; also: nearly all actives have a fitted effect of over 65% in size
Procedure, shortened: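 Inhibition of TGF-beta-driven CAGA-GFP reporter expression in HEPG2 cells is measured by cellular GFP fluorescence after 18 h stimulation with 500 pg/mL recombinant TGF-beta in 1% FBS medium at 37 degrees C.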
Potency is read from the fitted curve at half-maximal effect.

Compound | Potency
COc1ccc(Cn2c(=O)c3oc4ccccc4c3n(CC(=O)Nc3ccc(F)cc3F)c2=O)cc1 | inactive
COc1ccc(CCN2C(=O)C(C)=C(C)C2=O)cc1OC | inactive
COc1cc2nc(C#Cc3nc4cc(OC)c(OC)cc4[nH]3)[nH]c2cc1OC | inactive
Cc1ccc(-c2nc(CSCC(=O)NC3CCN(Cc4ccccc4)CC3)c(C)o2)cc1 | 11.2 µM (active)
COc1ccc(N=C2SC(C(=O)Nc3ccc(F)cc3)CC(=O)N2C)cc1 (stereo unspecified) | inactive
CCOC(=O)CCC(NC(=O)c1ccc(CNc2nc3cc(C(F)(F)F)ccc3nc2C(=O)OCC)cc1)C(=O)OCC (stereo unspecified) | inactive
Cc1ccccc1-c1nc2scc(CCNC(=O)C(=O)Nc3ccc(F)cc3F)n2n1 | inactive
O=C(CNS(=O)(=O)c1cccc(C(F)(F)F)c1)Nc1ccccc1F | inactive
COC(=O)c1ccc2nc(C3CCCCC3)c(Cc3cccc(F)c3)n2c1 | inactive
COc1ccccc1Cc1c(-c2ccc(Cl)cc2)nc2ccc(Cl)cn12 | inactive
COc1ccc(S(=O)(=O)NCCCCOc2ccc(Cl)cc2)cc1 | 12.6 µM (active)
COc1ccc(CCNC(=O)COC(=O)Cc2cc(OC)c(OC)c(OC)c2)cc1 | inactive
CC1(C)Cc2ccccc2-c2c[nH]c(=O)n21 | inactive
Brc1nc2ncnc(NCc3ccco3)c2[nH]1 | inactive
Cc1nn(Cc2ccc(Cl)cc2)c(Cl)c1/C=N/NC(=O)CNc1ccccc1F | inactive
Nc1nc(N)c(N=O)c(N)n1 | inactive
NC(c1ccccc1)c1csc(NC(=O)Nc2cccc(C(F)(F)F)c2)n1 (stereo unspecified) | 12.6 µM (active)
COC(=O)c1cc(C(=O)N(Cc2ccccc2)c2ccccn2)cc([N+](=O)[O-])c1 | inactive
COc1ccc(-c2cc(NC=O)c3ncc(-c4cccc(C(=O)N(C)C)c4)n3c2)c(OC)c1 | inactive
CN1c2ccc(C=O)c3c(C=O)ccc(c23)N(C)C1(C)C | 20 µM (active)
Clc1ccc2c(c1)C1=C(C(c3ccncc3)O2)C(c2ccc(Br)cc2)n2ncnc2N1 (stereo unspecified) | 3.98 µM (active)

Compound | Potency
Oc1ccc(N2CCN(C(=S)NCc3ccccc3)CC2)cc1 | inactive
COCCNc1nc(NCc2ccc(NC(C)=O)cc2)c2sccc2n1 | inactive
Cc1onc(C(=O)Nc2ccc3c(c2)OCO3)c1[N+](=O)[O-] | inactive
CCCCNC(=O)C1CCCN(c2nnc(C)c3c(C)n(-c4ccc(Cl)cc4)nc23)C1 (stereo unspecified) | inactive
Fc1ccc(-c2ccc(NCCN3CCOCC3)nn2)cc1 | inactive
Cc1ccc(S(=O)(=O)n2nc(-c3ccc(Cl)cc3)nc2NCc2ccccc2)cc1 | inactive
O=C(Nc1cccc(Cl)c1)c1csnn1 | inactive
COc1ccc(OC)c(NC(=O)C2CCN(S(=O)(=O)c3ccc(C)cc3)CC2)c1 | inactive
CCCc1nn2c(=O)cc(COC(=O)c3ccc(NC(=O)COc4ccc(F)cc4)cc3)nc2s1 | inactive
CCN(CC)c1nc(C#N)nc(OC)n1 | inactive
CC(C)[C@@H](NC(=O)OC(C)(C)C)C(=O)NCC1CCC(C(=O)N[C@@H](Cc2ccccc2)C(=O)O)CC1 (stereo partly specified) | inactive
CCOc1ccc(N(CC)C(=O)C2CCN(S(=O)(=O)c3cccc4nonc34)CC2)cc1 | inactive
O=C(Nc1ccc2nc(SCCOc3ccccc3Cl)sc2c1)c1ccco1 | inactive
CCOc1c2ccc(C(=O)NCc3ccc4c(c3)OCO4)cc2nn1C | inactive
COc1cc(SC#N)ccc1N=Cc1c(C)[nH]n(-c2ccc(C)cc2)c1=O | 10 µM (active)
COc1ccc(N(C)C(=O)CCS(=O)(=O)c2cccc3nsnc23)cc1 | inactive
O=C(CC(NCc1cccnc1)C(=O)O)Nc1ccc(O)cc1 (stereo unspecified) | inactive
CCN(C(=O)Cn1cnc2sc(C)c(S(=O)(=O)N3CCN(c4ncccn4)CC3)c2c1=O)c1ccccc1F | inactive
CC(C)c1ccc(NC(=O)C2CCN(c3nc(-c4ccc(C(C)C)cc4)no3)CC2)cc1 | inactive
COc1cc(OC)c(NC(=O)c2cnc(N3CCCC3)nc2C)cc1Cl | inactive
CN(C)c1nc(=Nc2cccc(Cl)c2)ss1 | 0.282 µM (active)

Compound | Potency
C=C1C=C(C(F)F)n2ncc(C(=O)NCCc3ccccc3OC)c2N1 | inactive
Cc1cccc(NC(=O)C2CCN(C(=O)NC3CCCCC3)CC2)c1 | inactive
O=C(COC(=O)C1CCCO1)Nc1nc(-c2ccc(F)cc2)cs1 (stereo unspecified) | inactive
CCC(C)NC(=O)Cn1c(=O)n(-c2ccc(Cl)cc2)c(=O)c2c3c(sc21)CCCC3 (stereo unspecified) | inactive
COc1ccccc1-c1cc2nc(C)c(CCC(=O)O)c(C)n2n1 | inactive
Brc1ccc2nc(-c3ccccc3)c(Cc3ccccc3)n2c1 | 12.6 µM (active)
CCOCCCNC(=O)c1c(NC(=O)c2nc(SC)ncc2Cl)sc2c1CCCC2 | inactive
COc1ccccc1N1CCN(/N=C\C(Br)=C\c2ccccc2)CC1 | inactive
O=C(Nc1ccc(Br)cn1)c1ccc([N+](=O)[O-])cc1Cl | inactive
Cc1nc2ccn(Cc3cccnc3)c(=O)c2cc1C(=O)N1CCN(c2ccccc2F)CC1 | inactive
Cc1ccc2sc(N(Cc3cccnc3)C(=O)C3COc4ccccc4O3)nc2c1C (stereo unspecified) | inactive
Cc1ccccc1C(CC(=O)c1cccs1)C(C#N)C#N (stereo unspecified) | 20 µM (active)
Cc1cc2c(C)nc(N/N=C/c3ccccc3)nc2o1 | inactive
Cc1ccc(Nc2c(-c3ccc(N(C)C)cc3)nc3nc[nH]n23)cc1 | inactive
CN1CCN(c2oc(-c3ccc(COc4ccc(Cl)cc4)o3)nc2C#N)CC1 | inactive
Cc1c(Cl)cccc1NC(=O)C1CCCN(c2ncnc3onc(C)c23)C1 (stereo unspecified) | inactive
O=C(NCCCN1CCOCC1)c1cc(-c2ccccc2F)no1 | inactive
O=C(Nc1ccc(Br)cn1)c1ccc([N+](=O)[O-])o1 | 10 µM (active)
Cc1nn(CC(=O)N2CCN(c3cccc(C(F)(F)F)c3)CC2)c(=O)c2cc3sccc3n12 | inactive
